# From PubChem
# Hits are enriched below; roughly 3.6% of the tested compounds scored in any of these assays.
# NadD block: inhibitors of S. aureus NadD, primary screen, biochemical, colorimetric, uHTS; Nicotinate-nucleotide adenylyltransferase NadD (Staphylococcus aureus N315); purified NadD enzyme, colorimetric absorbance read-out; inhibition, % at 20 µM; actives 0.78% (n = 360,000); AID 602399, 2012; in the data active = inhibition above about 26%
# NRP1-CendR mod: modulators of CendR peptide binding to NRP-1, primary screen, biochemical, fluorescence polarization, uHTS | Neuropilin-1 (Homo sapiens), O14786 | FAM-RPARPAR peptide binding to NRP-1 | inhibition, % at 25 µM | actives 0.85% (n = 360,000) | AID 602438, 2012;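 active = inhibition or corrected inhibition above about 18%, plus a signal ratio from 0.5 to 1.5, limit read from the data, passing the limit was not always enough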
# FAS-TE inh: FAS thioesterase domain inhibitors, primary screen, biochemical, fluorescence intensity, uHTS; recombinant FAS-TE, OMFH fluorogenic substrate, fluorescence endpoint; inhibition, % at 15 µM; actives 0.67% (n = 360,000); AID 602261, 2012;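 active = compounds whose normalised, plate-corrected inhibition of enzyme fluorescence in the single-dose primary screen is 50% or more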;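 also: 0% = DMSO with enzyme and 100% = substrate without enzyme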
# CRFR2-BP antag: antagonists of CRF-BP/CRF-R2 complex, primary screen, cell-based, HEK293, calcium dye fluorescence, uHTS; CRF-induced calcium fluorescence; inhibition, % at 11.8 µM; actives 0.59% (n = 350,000); AID 588475, 2011;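 active = inhibition of the ligand-induced calcium signal above about 50% at the single tested concentration, limit read from the data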
# Myeloid diff 2: induction of myeloid progenitor differentiation, primary screen, cell-based, flow cytometry, MLPCN library; ER-HoxA9 myeloid progenitors, lysozyme-GFP differentiation; calls only at 10 µM; actives 1% (n = 360,000); AID 624256, 2012;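 active = normalized GFP-positive differentiation at or above the plate's own cutoff, the solvent-only control mean plus 3 SD; inconclusive = no clear call, values can overlap the other calls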;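 also: cells exposed to compound for four days before flow analysis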
# The depositor's hits bear a star; i = inactive; ? = inconclusive; nt = no result given; + = active, no number.
SMILES,NadD block,NRP1-CendR mod,FAS-TE inh,CRFR2-BP antag,Myeloid diff 2
Cc1ccc(S(=O)(=O)Nc2cc(C(C)C)c(O)cc2C)cc1,-3.1,-6.9,3.0,18.7,+
CC(C)OC(=O)CSc1nnc(-c2ccccn2)n1-c1ccccc1,-5.1,21.3*,-11.4,-5.5,i
CCN1CCN(c2cc(N3CCN(C(=O)c4ccco4)CC3)c3c4c(onc24)-c2ccccc2C3=O)CC1,44.8*,-82.3,8.6,-3.0,?
COC(=O)c1ccc2nc(-c3cccc(Br)c3)c(Cc3ccccc3)n2c1,8.7,-7.6,19.8,nt,i
Cc1cc(C)c2c(CC(=O)NC(C)C)coc2c1,1.9,1.4,-4.7,10.2,i
Cc1ccc(Cl)cc1-c1cc(C(=O)N2CCN(c3ccncc3)CC2)[nH]n1,-1.8,10.2,-10.1,nt,i
Cc1ccc(NC(=O)CCC(=O)Nc2nnc(C3CCCCC3)s2)cc1,3.3,-7.6,-0.7,-12.7,+
COc1ccc(OCC(=O)Nc2nnc(S(=O)(=O)N3CCCCCC3)s2)cc1,10.8,-4.2,2.9,-10.7,i
CC(C)c1nc(SCC(=O)NC2CCCC2)c2ccccc2n1,4.1,5.8,-5.1,-5.2,+
O=C(CSc1nnc(C2CC2)n1-c1ccccc1)N1CCNC1=O,-10.0,19.9*,-3.6,6.8,i
Cn1c(SCc2cccc([N+](=O)[O-])c2)nc2ccccc2c1=O,-8.7,5.4,42.6,8.3,i
CC(C)(C)c1ccc(OCc2ccc(C(=O)N/N=C/c3ccc(O)c(O)c3)cc2)cc1,72.0*,-23.4,-7.0,12.4,i
O=S(=O)(/N=C(/Nc1ccc(Cl)c(S(=O)(=O)N2CCOCC2)c1)c1ccc(F)cc1)c1ccccc1,-6.0,-6.2,14.5,7.0,i
CC1(C)CC(CCNC(=O)CCl)(c2ccccc2)CCO1 (stereo not drawn),-5.0,26.2*,-4.0,13.8,i
CCC(CC)NC(=O)CC(c1ccccc1)c1ccccc1,-2.6,6.5,-0.6,71.3*,i
Cc1cc(Oc2ccc(N)cn2)ccc1Cl,-3.2,131.7,-11.3,17.8,+
Cc1cccc(NC(=O)Cc2ccc(NC3=NC4CS(=O)(=O)CC4S3)cc2)c1 (stereo not drawn),4.3,-7.4,-6.4,60.3*,i
CCCCCc1cc(=O)oc2c(C(CCN3CCCCC3)c3ccc4c(c3)OCO4)c(OC)cc(OC)c12 (stereo not drawn),10.7,8.1,17.7,-29.1,+
CN(C(=O)COC(=O)Cc1c(Cl)cccc1Cl)C1CCS(=O)(=O)C1 (stereo not drawn),5.9,26.5*,-5.0,-2.1,i
O=C(CSc1nc2ccccc2c(=O)[nH]1)Nc1ccc(C(=O)O)cc1,-2.4,-10.1,-4.1,-11.7,i
O=C(c1ccccc1F)N1CCN(C(=O)C(c2ccccc2)c2ccccc2)CC1,-11.6,21.7*,-2.0,9.7,i
COc1ccc(COc2cc(-c3cccc(OC)c3)nc3ccc(N)cc23)cc1,-8.7,-7.6,31.7,0.7,nt
COC(=O)COc1ccc(S(=O)(=O)Nc2ccc3c(c2)OCO3)cc1,-4.7,5.1,-0.9,-14.4,i
COc1ccc(C[C@@H]2OC3(C=CC(=O)C=C3)O[C@H]2Cc2ccc(OC)cc2)cc1,-6.8,-0.3,2.4,-22.0,+
COc1ccc(N(C(=O)c2cccnc2)S(=O)(=O)c2ccc(F)cc2)cc1,6.3,-9.9,6.9,-6.6,i
SMILES,NadD block,NRP1-CendR mod,FAS-TE inh,CRFR2-BP antag,Myeloid diff 2
COc1cc(/C=C2\SC(=S)N(Nc3ccccc3)C2=O)ccc1O,4.9,-185.6,-6.2,-118.7,i
O=C(NC(NC(=S)N1CCOCC1)C(Cl)(Cl)Cl)c1ccc(Cl)cc1 (stereo not drawn),-6.0,-5.7,1.5,-5.3,+
Cc1cccc(NC(=O)CCC(=O)N/N=C/c2cc([N+](=O)[O-])ccc2O)c1,2.4,-12.5,38.7,-24.4,i
Cc1cc(C)n2c(SCC(=O)Nc3ncc(C(F)(F)F)cc3Cl)nnc2n1,-0.6,-9.1,-2.3,-13.0,i
COc1cc(/C=C2\C(=N)N3N=C(N4CCOCC4)SC3=NC2=O)ccc1OC(=O)c1ccccc1,37.2*,-33.5,-3.5,2.0,i
COc1ccc(C2=NN(C(=O)c3cccc([N+](=O)[O-])c3)C(c3cccc([N+](=O)[O-])c3)C2)cc1 (stereo not drawn),1.8,-14.9,50.1*,12.0,i
